Measurements: PubChem BioAssay (EPA / NIEHS)
Results filed as inconclusive are left out. Active and inactive are the calls of the source. How the source made its calls, unless noted: active means hit-call score of the fitted dose curve at least 0.9, where 1 is the maximum; inconclusive means response in the unintended direction; inactive means score below 0.9.

How the values were obtained:
[1] = CCTE_Shafer_MEA_dev_firing_rate_mean: CCTE's Neural Network Formation Assay for Mean Firing Rate, Shafer Lab (AID 2284031; active means hit-call score of the fitted dose curve at least 0.9, where 1 is the maximum; inactive means score below 0.9;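 on AC50: curve fitted for loss of firing so AC50 reflects decreased mean firing rate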)
In short: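 Spike frequency (spikes/recording length, averaged over active electrodes) was recorded on days 5, 7, 9 and 12 and collapsed to AUC; rat cortical cultures received compound continuously over 12 days of network development.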

[2] = CCTE_Shafer_MEA_dev_per_burst_spike_percent: CCTE's Neural Network Formation Assay for Percent of Spikes in a Burst, Shafer Lab (AID 2284032; active means hit-call score of the fitted dose curve at least 0.9, where 1 is the maximum; inactive means score below 0.9;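 on AC50: fitted as a decrease in burst spike percentage below DMSO baseline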)
In short: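 Value is trapezoidal AUC over recordings on days 5, 7, 9 and 12 of the well-mean fraction of spikes falling in single-electrode bursts; rat cortical cultures exposed continuously from plating, treatment renewed DIV 5 and 9, fitted downward against DMSO.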

[3] = CCTE_Shafer_MEA_dev_active_electrodes_number: CCTE's Neural Network Formation Assay for Number of Active Electrodes, Shafer Lab (AID 2284040);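 on AC50: potency for loss of active electrodes versus DMSO so lower counts are hits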
In short: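 Counts electrodes per well firing at least 5 spikes/min, recorded on days 5, 7, 9 and 12 in rat cortical cultures dosed continuously from plating (treatment refreshed DIV 5, 9). Value is the area under the curve over recordings, fitted downward relative to DMSO.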

[4] = CCTE_Shafer_MEA_dev_burst_rate: CCTE's Neural Network Formation Assay for Burst Rate, Shafer Lab (AID 2284042; active means hit-call score of the fitted dose curve at least 0.9, where 1 is the maximum; inactive means score below 0.9;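 on AC50: potency for loss of burst rate below DMSO control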)
In short: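 Developmental network assay measuring how 12-day exposure of rat cortical neuron cultures alters bursting on extracellular MEA recordings. Values are AUC of well-mean burst rate across four recording days, relative to DMSO vehicle.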

[5] = CCTE_Deisenroth_AIME_384WELL_CTox_Active: Cytotoxicity Assessment (CTOX) in CCTE's 384-well Estrogen Receptor Transactivation Assay with AIME metabolic competence (metabolism positive), Deisenroth Lab (AID 2284037);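 further: chemicals first conditioned 2 h by alginate-bound induced rat liver S9 before cells; activity means signal loss indicating cell death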
In short: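 VM7Luc4E2 breast cells received medium pre-incubated 2 h with chemical over alginate microspheres holding induced male Sprague Dawley rat liver S9; viability read 24 h later by protease-substrate fluorescence. Loss of signal, bidirectional fit, 0.002–200 uM.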

[6] = CCTE_Deisenroth_AIME_384WELL_CTox_Inactive: Cytotoxicity Assessment (CTOX) in CCTE's 384-well Estrogen Receptor Transactivation Assay without AIME metabolic competence (metabolism negative), Deisenroth Lab (AID 2284039);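 further: cell viability via live-cell protease substrate cleaved to fluorescent probe; cells exposed 24 h to medium preincubated 2 h with alginate-water beads without S9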
In short: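 Fluorescence from a live-cell protease substrate, read after 24 h in VM7Luc4E2 cells, indicated viability. Test medium came from a 2 h AIME step without hepatic S9 (alginate-water microspheres); concentrations spanned 0.002 - 200 uM, single technical replicate per run.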

[7] = target: Estrogen receptor (Homo sapiens) (UniProt P03372); assay: CCTE_Deisenroth_AIME_384WELL_LUC_Active: CCTE's 384-well Estrogen Receptor Transactivation Assay with AIME metabolic competence (ERTA luciferase; metabolism positive), Deisenroth Lab (AID 2284030)
Sequence of Estrogen receptor (Homo sapiens) (P03372 whole entry, looked up): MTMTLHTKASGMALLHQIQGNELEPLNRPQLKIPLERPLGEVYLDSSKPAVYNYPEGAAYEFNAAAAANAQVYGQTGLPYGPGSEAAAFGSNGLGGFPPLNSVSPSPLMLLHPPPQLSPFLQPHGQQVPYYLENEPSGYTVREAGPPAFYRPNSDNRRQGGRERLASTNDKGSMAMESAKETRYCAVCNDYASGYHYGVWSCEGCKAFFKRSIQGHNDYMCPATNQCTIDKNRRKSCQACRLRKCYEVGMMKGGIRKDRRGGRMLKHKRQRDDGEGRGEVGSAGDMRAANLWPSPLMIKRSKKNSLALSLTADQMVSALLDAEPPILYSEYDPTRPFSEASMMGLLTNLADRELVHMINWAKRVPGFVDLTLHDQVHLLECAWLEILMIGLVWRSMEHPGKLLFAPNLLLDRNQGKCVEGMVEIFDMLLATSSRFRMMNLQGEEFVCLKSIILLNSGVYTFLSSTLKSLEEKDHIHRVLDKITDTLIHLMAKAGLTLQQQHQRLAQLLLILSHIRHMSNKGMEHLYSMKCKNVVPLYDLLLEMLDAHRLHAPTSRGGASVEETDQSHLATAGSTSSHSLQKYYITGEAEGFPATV
In short: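 Estrogenic luciferase signal in VM7Luc4E2 cells is measured at 24 hour, after chemicals have been preconditioned 2 hours with PB/BNF-induced rat hepatic S9 in alginate. Gain of signal is fitted relative to 17beta-estradiol, across 0.002 - 200 uM.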

[8] = target: Estrogen receptor (Homo sapiens) (UniProt P03372); assay: CCTE_Deisenroth_AIME_384WELL_LUC_Inactive: CCTE's 384-well Estrogen Receptor Transactivation Assay without AIME metabolic competence (ERTA luciferase; metabolism negative), Deisenroth Lab (AID 2284038);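 further: hits raise estrogen receptor luciferase signal so potencies reflect agonists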
In short: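 VM7Luc4E2 ER transactivation, luciferase bioluminescence after 24 h, using medium pre-incubated 2 h with S9-free alginate microspheres. Concentrations 0.002–200 uM; gain of signal fitted relative to 17beta-estradiol.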

[9] = target: Estrogen receptor (Homo sapiens) (UniProt P03372); assay: CCTE_Deisenroth_AIME_384WELL_LUC_Shift: CCTE's 384-well Estrogen Receptor Transactivation Assay with AIME metabolic competence data shift (ERTA luciferase; difference in metabolism positive and negative), Deisenroth Lab (AID 2284041; active means hit-call score of the fitted dose curve at least 0.9, where 1 is the maximum; inactive means score below 0.9;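 further: shift is response with S9 minus without S9 so positive means metabolism raised ER signal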)
In short: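 Here, parent compounds undergo 2 h phase I metabolism by PB/BNF-induced rat S9 before 24 h transactivation in VM7Luc4E2 cells; the curve models S9-positive minus S9-negative response over a 10-point series.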

**Q.** For `CN(C)C(=N)N=C(N)N`, which outcome [1] is on record?
**A.** inactive

**Q.** What about the outcome [2] of the same molecule?
**A.** inactive

**Q.** What about the outcome [3] of the same molecule?
**A.** inactive

**Q.** And the outcome [4]?
**A.** inactive

**Q.** For `Cc1ccc(O)c(C(C)(C)C)c1`, which outcome [5] is on record?
**A.** inactive

**Q.** What does the source list for `NCCCCCCN`?
**A.** outcome [5]: inactive; outcome [6]: inactive

**Q.** With `CCC(=O)/C=C/C1C(C)=CCCC1(C)C` (stereo not given) as the molecule, how does the outcome [6] read?
**A.** inactive

**Q.** Which outcome [5] does the source give for `CCCC1CCC(=O)O1` (stereo not given) here?
**A.** inactive

**Q.** What about the outcome [6] of the same molecule?
**A.** inactive

**Q.** Which outcome [5] does the source give for `O=C[C@@H](O)[C@H](O)[C@H](O)CO` here?
**A.** inactive

**Q.** What about the outcome [6] of the same molecule?
**A.** inactive

**Q.** With `O=C(Cl)c1cccc(C(=O)Cl)c1` as the molecule, how does the outcome [5] read?
**A.** inactive

**Q.** For `CC1(C)C(=O)N(Br)C(=O)N1Cl`, which outcome [5] is on record?
**A.** inactive

**Q.** And the outcome [6]?
**A.** inactive

**Q.** Which outcome [6] does the source give for `CCCCC(CC)COC(=O)/C=C\C(=O)OCC(CC)CCCC` (stereo not given) here?
**A.** inactive

**Q.** Which outcome [6] does the source give for `O=C1C(c2[nH]c3ccc(S(=O)(=O)O)cc3c2O)=Nc2ccc(S(=O)(=O)O)cc21` here?
**A.** inactive

**Q.** With `N#Cc1ccc(CC(=NNC(=O)Nc2ccc(OC(F)(F)F)cc2)c2cccc(C(F)(F)F)c2)cc1` as the molecule, how does the AC50 [1] read?
**A.** 363 nM (active)

**Q.** And the AC50 [2]?
**A.** 301 nM (active)

**Q.** And the AC50 [3]?
**A.** 692 nM (active)

**Q.** What about the AC50 [4] of the same molecule?
**A.** 240 nM (active)

**Q.** Which outcome [6] does the source give for `NC(=O)NC1NC(=O)NC1=O` (stereo not given) here?
**A.** inactive

**Q.** With `O=C(O)Cc1cccc2ccccc12` as the molecule, how does the outcome [5] read?
**A.** inactive

**Q.** Which results are given for `OCCOCCOCCOCCO`?
**A.** AC50 [7]: 0.342 nM (active); outcome [5]: inactive; AC50 [8]: 1.71 nM (active); outcome [6]: inactive; outcome [9]: inactive

**Q.** For `CCCCCCCCCC=O`, which outcome [7] is on record?
**A.** inactive

**Q.** And the outcome [8]?
**A.** inactive

**Q.** And the outcome [9]?
**A.** inactive

**Q.** Which results are given for `CC(C)=CCCC(C)CC=O` (stereo not given)?
**A.** outcome [5]: inactive; outcome [6]: inactive

**Q.** Which outcome [6] does the source give for `O=C(O)c1ccc(C(=O)O)cc1` here?
**A.** inactive

**Q.** For `O=C(O)c1ccc([N+](=O)[O-])cc1`, which outcome [5] is on record?
**A.** inactive

**Q.** And the outcome [6]?
**A.** inactive

**Q.** With `CC1(C)[C@@H]2CC[C@@]1(C)[C@H](O)C2` as the molecule, how does the outcome [5] read?
**A.** inactive

**Q.** What about the outcome [6] of the same molecule?
**A.** inactive

**Q.** Which outcome [5] does the source give for `CCCCCOC(=O)CCC` here?
**A.** inactive

**Q.** For `c1ccc2c(c1)c1cccc3ccc4cccc2c4c31`, which outcome [1] is on record?
**A.** inactive

**Q.** What about the outcome [2] of the same molecule?
**A.** inactive

**Q.** And the AC50 [3]?
**A.** 3190 nM (active)

**Q.** And the outcome [4]?
**A.** inactive

**Q.** Which AC50 [5] does the source give for `CCCCCCCCCCCCCOS(=O)(=O)O` here?
**A.** 156000 nM (active)

**Q.** And the AC50 [6]?
**A.** 96300 nM (active)
